These results are taken from PubChem BioAssay.

Assay [1] in a line: compound effects on lung adenocarcinoma cell viability – A549, calcein-AM fluorescence, 48 h, basal, profiling panel (AID 1162). The conditions noted are these: higher = more signal.
The nature of assay [2]: compound effects on differentiated 3T3-L1 adipocyte viability – cell-based, 3T3-L1 adipocytes, calcein-AM fluorescence, 48 h, basal, profiling panel (AID 1163). The conditions noted are these: 3T3-L1 adipocytes viability, higher = more signal.
Assay [3] in a line: compound effects on hepatocellular carcinoma cell viability – HepG2, calcein-AM fluorescence, 48 h, basal, profiling panel (AID 1164). To be noted: higher = more signal.
Assay [4] is described as follows: compound effects on multiple myeloma cell viability – MM1S, calcein-AM fluorescence, 48 h, basal, profiling panel (AID 1165). The conditions noted are these: higher = more signal.
Assay [5] is described as follows: calcein-AM signal in unstimulated myeloma cells – cell-based, calcein-AM fluorescence, 48 h, PK04 Diversity Set, profiling panel (AID 1166).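 Also: cells grown under basal conditions without added stimulus.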 The conditions noted are these: RPMI8226 myeloma viability, higher = more signal.
Assay [6] in a line: JC-1 mitochondrial signal, unstimulated HepG2 cells – cell-based, JC-1 fluorescence, 24 h, 100 nL compound, profiling panel (AID 1167). To be noted: HepG2 mitochondrial potential, higher = more signal.
Assay [7] is described as follows: JC-1 mitochondrial signal, unstimulated adipocytes – cell-based, JC-1 fluorescence, 3T3-L1 adipocytes, 24 h, 100 nL compound, profiling panel (AID 1168). To be noted: JC-1 mitochondrial fluorescence, higher = more signal, called active from +8 up or from −8 down.
Assay [8] can be described thus: JC-1 mitochondrial signal, unstimulated myeloma cells – cell-based, JC-1 fluorescence, RPMI8226, 24 h, 100 nL compound, profiling panel (AID 1169). The conditions noted are these: JC-1 mitochondrial potential fluorescence, higher = more signal.
Assay [9] in a line: JC-1 mitochondrial signal, unstimulated MM1S myeloma – cell-based, JC-1 fluorescence, 24 h, 100 nL compound, profiling panel (AID 1170). The conditions noted are these: MM1S mitochondrial potential, higher = more signal.
Assay [10] can be described thus: resazurin metabolic signal in A549 cells – cell-based, resazurin fluorescence, 24 h, PK04 Diversity Set, profiling panel (AID 1171). To be noted: A549 viability, higher = more signal, called active from +8 up or from −8 down. Background: The colour change of resazurin is a common sign of viable cells or microbes.

Active and inactive are the calls of the source.
Also: test concentration not given here.

With `COc1ccc(C#Cc2ccc3c(c2)[C@]2(C(=O)N3)[C@H](c3ccccc3OCCO)N3[C@H](c4ccccc4)[C@H](c4ccccc4)OC(=O)[C@H]3[C@@H]2C(=O)O)cc1`, the z-score in assay [1] was 0.1; in assay [2], 0.143; in [3] it was -2.53; in assay [4], -3.32; in assay [5], -4.18; in [6] it was -3.62. For the same molecule, the z-score in assay [7] was 2.54 (inactive); in [8] it was -0.93; in assay [9], -1.9; in assay [10], 0.206 (inactive).
As for `COC(=O)[C@@]1(Cc2ccc(OC)cc2)[C@H]2c3cc(C(=O)N4CCCC4)n(Cc4ccccc4)c3C[C@H]2CN1C(=O)c1ccccc1`, the z-score in assay [1] was -0.549; in [2], 0.39; in assay [3], -0.331; in assay [4], -1.63; in [5] it was -2.12; in [6], 2.44. The z-score in assay [7] is -1.07 (inactive); in assay [8], -0.933; in assay [9] it was -1.3; in assay [10] it was -2.5 (inactive).
Take `Cc1ccc(S[C@]2(C(=O)NCCN3CCOCC3)CC(=O)N(Cc3ccccc3Cl)[C@@H]2c2ccc(CO)cc2)cc1`: the z-score in assay [1] was 0.263; in assay [2], 1.03; in [3] it was -0.0334; in assay [4], 0.368; in assay [5] it was -1.77; in assay [6] it was 0.482. Further, the z-score was -0.41 (inactive) in [7], -0.168 in assay [8], -1.17 in assay [9] and 1.05 (inactive) in assay [10].
For the molecule `COCCOC(=O)N1C(=O)[C@@]2(c3cc(C#Cc4ccc(OC)cc4)ccc31)[C@H](c1ccc(O)cc1)N1[C@H](c3ccccc3)[C@H](c3ccccc3)OC(=O)[C@H]1[C@@H]2C(=O)NC[C@H](O)c1ccccc1`, the z-score in assay [1] is -0.828; in assay [2], 1.44; in [3], -0.55; in assay [4], -1; in assay [5], -2.16; in assay [6], -1.99. The z-score in assay [7] was 2.46 (inactive); in assay [8], -0.653; in [9] it was -0.524; in assay [10], 0.123 (inactive).
Regarding `C=CCNC(=O)[C@@H]1[C@H]2C(=O)O[C@H](c3ccccc3)[C@H](c3ccccc3)N2[C@H](c2ccc(OCCO)cc2)[C@@]12C(=O)Nc1ccc(C#Cc3ccc(OC)cc3)cc12`, the z-score in assay [1] is -0.717; in assay [2] it was 1.82; in assay [3], -0.969; in [4] it was -0.891; in assay [5], -1.86; in [6], -1.12. Besides, the z-score in [7] was 1.05 (inactive); in assay [8], -0.592; in assay [9], -0.913; in assay [10] it was -1.03 (inactive).
As to `O=C1OCCC/C=C\[C@H]2OC34C=CCN(Cc5ccccc5)C(=O)[C@H]3N(CCCCCCO)C(=O)[C@@H]4C12` (stereo not given in full), the z-score is 2.3 in [1]; 0.0451 in [2]; 0.685 in assay [3]; 1.85 in [4]; 1.05 in assay [5]; 1.54 in [6]. For the same molecule, the z-score in assay [7] was 0.948 (inactive); in assay [8], 0.44; in assay [9] it was -1.11; in [10] it was 1.28 (inactive).
With `CN1C(=O)C2C=CC(C(O)c3ccc(-c4ccccc4)s3)N(N(c3ccccc3)c3ccccc3)C2C1=O` (stereo not given), the z-score in assay [1] was 0.281; in [2] it was -0.905; in assay [3], 0.391; in assay [4], -0.616; in [5], 0.275; in [6], 0.748. For the same molecule, the z-score in [7] is -1.98 (inactive); in assay [8], -1.05; in [9] it was -0.434; in [10], -0.434 (inactive).
For the molecule `COC(=O)[C@@]1(Cc2ccccc2)[C@H]2c3cc(C(=O)N4CCCC4)n(Cc4cccc5ccccc45)c3C[C@H]2CN1C(=O)c1ccccc1`, the z-score in assay [1] was -0.692; in [2] it was -0.57; in [3] it was -0.824; in assay [4], -1.42; in assay [5], -3.92; in assay [6], 1.04. The z-score in [7] is -2.12 (inactive); in assay [8] it was -0.784; in assay [9], -1.74; in [10] it was -1.19 (inactive).
As for `COCCOC(=O)N1C(=O)[C@@]2(c3cc(C#Cc4ccc(OC)cc4)ccc31)[C@H](c1ccccc1OCCO)N1[C@H](c3ccccc3)[C@H](c3ccccc3)OC(=O)[C@H]1[C@@H]2C(=O)N1CCN(c2ncccn2)CC1`, the z-score is 0.204 in assay [1]; -0.226 in assay [2]; 0.348 in assay [3]; -0.653 in [4]; 0.149 in assay [5]; 0.356 in [6]. Also, the z-score in [7] was 2.41 (inactive); in assay [8] it was -0.72; in [9], -1.37; in assay [10], -0.692 (inactive).
With `C=C[C@H](COC(C)=O)N(C(=O)OC(C)(C)C)S(=O)(=O)c1ccc(Br)cc1`, the z-score is 1.67 in assay [1]; 0.49 in [2]; 1.36 in assay [3]; -0.138 in assay [4]; 0.0593 in assay [5]; -0.87 in assay [6]. Also, the z-score in assay [7] was -0.614 (inactive); in [8], -0.931; in assay [9], -0.406; in assay [10], 0.708 (inactive).
Turning to `COC(=O)[C@@]1(Cc2ccc(F)cc2)[C@H]2c3cc(C(=O)N(C)C)n(Cc4ccc(S(C)(=O)=O)cc4)c3C[C@H]2CN1C(=O)c1ccccc1`, the z-score is -0.379 in [1]; -0.631 in assay [2]; 0.137 in assay [3]; 0.373 in [4]; -0.198 in assay [5]; 3.32 in assay [6]. Moreover, the z-score is -0.224 (inactive) in assay [7], 0.059 in [8], 0.125 in assay [9] and -0.46 (inactive) in [10].
Take `C=CCN(Cc1ccccc1)C(=O)C(c1cccs1)N(CCOCCO)C(=O)/C=C\C(=O)O` (stereo not given): the z-score in assay [1] was 0.902; in [2] it was 0.345; in [3], 0.849; in [4] it was 1.62; in assay [5], 1; in assay [6] it was -0.138. The z-score in assay [7] is 0.0415 (inactive); in [8], 0.158; in assay [9], -1.37; in assay [10], -0.221 (inactive).
Regarding `O=C1NCC(=O)N2[C@@H]1C[C@@H](C(=O)O)[C@H]2c1cccc(OCCO)c1`, the z-score in assay [1] is 0.278; in assay [2] it was -0.856; in [3] it was 0.662; in assay [4] it was 0.301; in assay [5], 0.362; in [6] it was 2.32. The z-score in [7] was -0.16 (inactive); in assay [8], 0.529; in [9] it was -0.514; in [10], -0.229 (inactive).
Turning to `CCCCC=C[C@@H](NC(=O)Oc1cccc(C(F)(F)F)c1)c1ccccc1`, the z-score is -1.12 in [1]; 0.26 in [2]; -0.568 in assay [3]; -1.8 in [4]; -3.36 in assay [5]; -1.63 in assay [6]. Also, the z-score was -0.585 (inactive) in assay [7], -0.799 in assay [8], -1.1 in assay [9] and -0.665 (inactive) in [10].
Consider `COc1cc2c(cc1O)C=[N+](Cc1cccc(OC(F)(F)F)c1)CC2`, for which the z-score in assay [1] was 1.45; in assay [2], 0.0197; in [3] it was 1.2; in assay [4] it was 1.25; in [5], 0.346; in assay [6], 1.01. Also, the z-score in assay [7] was 0.0547 (inactive); in assay [8] it was 0.145; in assay [9] it was -0.471; in assay [10] it was -1.68 (inactive).
